This is a sample that favours compounds with a hit; in the whole collection about 21% have one here.
D3 antag: blocks the human D3 dopamine receptor | P35462 | max response, negative = inhibition, % | 360,000 compounds, 2.5% hits | D3R cells, DiscoveRx beta-arrestin luminescence, antagonist mode; hits give low values; in the data active means max response below about -50%; inconclusive means no clear call, values can overlap the other calls; further: on the % scale 0 is the no-effect control and ±100 the full control effect
Target sequence (P35462 whole entry, looked up): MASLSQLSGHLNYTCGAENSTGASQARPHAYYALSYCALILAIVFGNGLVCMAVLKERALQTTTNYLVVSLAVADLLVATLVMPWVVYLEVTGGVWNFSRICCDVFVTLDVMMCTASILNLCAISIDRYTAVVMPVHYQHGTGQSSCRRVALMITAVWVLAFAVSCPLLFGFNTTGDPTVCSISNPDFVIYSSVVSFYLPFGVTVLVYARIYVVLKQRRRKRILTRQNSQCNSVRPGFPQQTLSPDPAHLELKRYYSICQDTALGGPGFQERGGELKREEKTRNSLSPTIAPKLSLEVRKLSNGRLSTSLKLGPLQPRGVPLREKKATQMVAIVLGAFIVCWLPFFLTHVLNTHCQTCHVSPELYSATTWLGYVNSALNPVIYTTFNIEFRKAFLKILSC
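Cells plated overnight at 1500 cells/well, then exposed to library compounds with dopamine controls for 90 minutes at 37 degrees C. DiscoveRx reagent added for 30–60 minutes at room temperature; luminescence read, quantitative HTS format.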
ClpP mod: qHTS Assay for Activators of ClpP; ATP-dependent Clp protease proteolytic subunit (Bacillus subtilis (strain 168)), P80244; purified B. subtilis ClpP, FRET peptide cleavage, 20 min; Potency, µM (doses to about 57.5 µM), without a hit: at the top dose activity change, negative = active; 340,000 compounds, 1.9% hits; active means well fitted falling curve with a large enough effect; inconclusive means small, poorly fitted or top-dose-only effect; inactive means no such curve, though single readings can be large or run the other way; further: potency means the concentration at half of the fitted maximal effect; the source files actives as falling curves though it sought activators and does not explain the sign; nearly all actives have a fitted effect of over 65% in size
Target sequence (P80244 whole entry, looked up): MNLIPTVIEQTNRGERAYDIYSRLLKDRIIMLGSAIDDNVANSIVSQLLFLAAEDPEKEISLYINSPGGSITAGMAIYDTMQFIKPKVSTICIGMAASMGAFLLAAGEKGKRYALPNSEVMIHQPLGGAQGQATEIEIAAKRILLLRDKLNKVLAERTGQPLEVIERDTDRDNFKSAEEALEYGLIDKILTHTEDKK
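Buffer: 100 mM Tris/HCl pH8, 100 mM KCl, 0.05% low protease BSA, 2.5% glycerol, 0.01% Tween-20. ClpP 10 microg/mL final; 20 min RT; delta FRET normalized to ADEP and DMSO controls.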
DT40 TDP1 no CPT: qHTS for Inhibitors of human tyrosyl-DNA phosphodiesterase 1 (TDP1): qHTS in cells in absence of CPT; DT40 Tdp1-/- hTDP1 cells, no CPT, ATP luminescence, 48 h; Potency, µM (highest dose often 46.2 µM), inactives show at the highest dose activity change, negative = growth inhibition, most hits filed as inhibitors; 420,000 compounds, 15% hits; AID 686978, 2013; further: potency means the concentration at half of the fitted maximal effect; on the % scale 0 is the no-effect control and ±100 the full control effect; nearly all actives have a fitted effect of over 55% in size
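A cellular qHTS used chicken DT40 cells lacking endogenous Tdp1 but carrying stably transfected human TDP1. Compounds were applied without camptothecin, and cell growth kinetics were judged by ATP-dependent luminescence after ≥48 hr.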
TDP1 cell CPT: DT40-hTDP1 cell growth loss with CPT; 420,000 compounds, 12% hits; Potency, µM (highest dose often 46.2 µM), for the others: top-dose activity change, negative = growth inhibition, most hits filed as inhibitors; chicken DT40 Tdp1-/-;hTDP1 cells + 20 nM CPT, ATP luminescence, 48 h; further: potency means the concentration at half of the fitted maximal effect; on the % scale 0 is the no-effect control and ±100 the full control effect; nearly all actives have a fitted effect of over 55% in size
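Chicken DT40 Tdp1-/- cells stably complemented with human TDP1 were seeded at 400 cells/well in medium containing 20 nM camptothecin, exposed to pin-transferred compounds, and grown at 37 °C for at least 48 hr. Viability was read as ATP luminescence.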
IL-1B inflam inh: blocks inflammasome-driven IL-1 beta release; 360,000 compounds, 4.7% hits; THP-1 LPS/ATP IL-1B secretion, AlphaLISA, 16 h; hits give low values; activity change, % at 57.5 µM; in the data active means activity change below about -50%; inconclusive means mostly about -30% to -49%; further: on the % scale 0 is the no-effect control and ±100 the full control effect
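Secreted IL-1B measured by AlphaLISA bead assay after 16 h compound exposure of THP-1 cells; compounds (final up to 57.5 uM) added 1 h before LPS (250 ng/mL) and ATP (1.25 mM) stimulation; lower signal means less secretion.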
D3 ag: D3 dopamine receptor (human) agonism | D3R DiscoveRx beta-arrestin cells, luminescence, 90 min | max activation, % | 410,000 compounds, 0.58% hits | AID 652048; in the data active means max activation above about 30%; further: 0% is about no effect
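Agonist mode: compounds and dopamine controls were applied to plated cells for 90 min at 37 degrees C after an overnight attachment at 1500 cells/well. Luminescent read-out followed 30 - 60 minutes at room temperature with DiscoveRx detection reagent.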
Starred values were filed as active, the others as inactive; u = inconclusive; x = no result shown; [ ] = another dose, or the depositor's remark. Unless noted, the call rests on the fitted dose curve; in most records, active means well fitted inhibition curve with a large enough effect; inconclusive means small, poorly fitted or top-dose-only effect; inactive means flat fitted curve, though single readings scatter.

SMILES	D3 antag	ClpP mod	DT40 TDP1 no CPT	TDP1 cell CPT	IL-1B inflam inh	D3 ag
O=c1c2c3c(sc2nc2n1CCCCC2)CCCC3	-8.5	-0.5%	-19.9%	23.1µM*	-0.8	-0.8
Cc1ccc(OCCCCNC(C)c2ccccc2)c(C)c1 (configuration not stated)	7.4	x	u	u	-91.1*	-19.8
COc1ccc2c(-c3ccc(OCCN4CCOCC4)cc3)c(-c3ccccc3OC)sc2c1	-7.4	5.1%	20.6µM*	20.6µM*	-4.1	-43.1
CCN(Cc1ccc(NC(C)=O)cc1)CC1CCCN(CCc2cccc(OC)c2)C1 (configuration not stated)	-51.6*	-4.4%	20.6µM*	u	-10.7	-5.4
Cc1[nH]c2ccccc2c1SCCNC(=O)c1ccccc1F	x	-1.4%	u	u	x	-5.1
CCC(CC)C(=O)Nc1nnc(SCC(=O)NC(C)(C)C)s1	-10.5	-2.4%	-12.5%	-2.3%	-2.8	-3.0
Cc1cc(C)cc(NC(=O)COC(=O)CCCC2=NS(=O)(=O)c3ccccc3N2)c1	1.1	-3.6%	10.1%	0.9%	-5.3	0.5
COc1ccccc1CNC(=O)CS(=O)(=O)c1ccc(C)cc1	1.2	-0.5%	9.2%	-0.4%	13.5	4.7
CCc1cccc(C)c1NC(=O)Cn1nc(C)c2nn(-c3ccc(Cl)cc3)c(C)c2c1=O	x	1.0%	20.6µM*	16.4µM*	x	6.6
CC(C)(Oc1ccc(Cl)cc1)C(=O)Nc1cccc(-c2cn3cccnc3n2)c1	x	3.9%	u	u	x	-8.7
COc1cc(CNC(C)(C)CO)cc(Br)c1OCc1ccc(Cl)cc1	-11.4	-2.7%	u	u	-114.4*	3.3
CCC(Sc1ncccc1C(=O)Oc1ccccc1Cl)C(=O)Nc1ccccc1OC (configuration not stated)	x	-2.3%	u	u	x	-1.9
CC(C)N1CCC(N2CCN(Cc3ccc(-c4ccccc4Cl)o3)CC2CCO)CC1 (configuration not stated)	-2.4	x	u	u	u	-10.5
COc1ccc(CNS(=O)(=O)c2ccc(C(=O)N(C)C)s2)cc1	x	-0.5%	-26.6%	u	x	-11.3
O=C(COC(=O)c1cccc(F)c1)Nc1cccnc1Cl	-4.6	25.1µM*	-6.9%	-16.6%	-7.6	5.4
CN(C)S(=O)(=O)c1cccc(-c2nn(-c3ccccc3)cc2/C=C(/C#N)C(=O)NCc2ccco2)c1	u	u	u	18.4µM*	-24.8	-13.5
Cc1ccc(Cl)cc1N1CCN(C(=O)c2cn(C)c3ccc(S(=O)(=O)N4CCCCC4)cc3c2=O)CC1	x	-0.9%	6.0%	8.6%	x	-2.8
COc1ccc(NC(=O)C2=CC(c3cccs3)=NS(=O)(=O)N2C)cc1	-7.1	2.7%	u	u	-4.5	-8.1
CC(C)CNS(=O)(=O)c1ccc(CCC(=O)N2CCN(Cc3ccccc3)CC2)cc1	7.5	0.2%	-29.4%	-28.6%	-17.6	2.2
O=C(c1ccco1)N1CCN(C(c2ccccc2Cl)c2nnnn2Cc2cccs2)CC1 (configuration not stated)	13.1	0.3%	25.9µM*	u	-2.9	3.2
CCOC(=O)c1sc2ccccc2c1OC(=O)c1ccc(C)cc1	43.1	1.8%	u	1.9%	13.3	35.4*
CCOC(=O)c1c(NC(=O)CCNCc2ccco2)sc2c1CCC2	-26.2	x	u	u	-68.8*	-7.9
CN(Cc1ccccc1)C(=O)C1CCCN(Cc2ccc(Cl)cc2)C1 (configuration not stated)	-67.7*	11.2µM*	25.9µM*	-94.9%	u	-16.5
Cc1ccc(-c2c3c(=O)n(C)c(=O)n(C)c3cn2Cc2cccnc2)cc1	1.3	-5.9%	-18.5%	-16.7%	0.0	3.5
COc1ccccc1-c1sc2ccccc2c1-c1ccc(OCCN2CCCCC2)cc1	u	31.6µM*	14.6µM*	18.4µM*	-21.0	-66.5
SMILES	D3 antag	ClpP mod	DT40 TDP1 no CPT	TDP1 cell CPT	IL-1B inflam inh	D3 ag
CCOC(=O)C1CCCN(c2oc(-c3ccc(OC)cc3)nc2C#N)C1 (configuration not stated)	13.7	4.2%	u	-3.3%	-2.1	2.2
C#CCNC(=O)C[C@@H]1C[C@@]2(C(=O)OCC)CCC=C2N(Cc2cccc3ccccc23)C1=O	1.7	-1.6%	16.4µM*	u	-8.7	1.2
Cc1ccc(NCC(=O)Nc2ccc(F)c(Cl)c2)cc1S(=O)(=O)N1CCOCC1	14.2	-4.1%	20.6µM*	u	-16.7	-2.8
O=C(NCC(=O)N(c1cccnc1)C(C(=O)NC1CCCC1)c1ccccc1)c1ccco1 (configuration not stated)	4.2	x	-12.8%	7.9%	-8.1	51.6*
CC1CCCC(C)N1C(=O)COC(=O)c1c[nH]c2ccccc12 (configuration not stated)	-20.1	-2.8%	3.26µM*	-8.1%	-7.0	-1.3
CC(NC(=O)/C(C#N)=C/c1ccco1)c1ccccc1 (configuration not stated)	2.6	x	-22.3%	5.3%	-21.2	9.5
CCOC(=O)c1cc(CC)sc1NC(=O)c1ccc2c(c1)OCCO2	9.0	25.1µM*	u	u	-23.2	3.1
O=C(NCC(=O)N1CCN(c2ccccn2)CC1)c1ccc(Br)o1	12.1	3.6%	31.8%	-22.0%	4.9	-0.3
CCC(C)NCCOCCOc1ccc(C)cc1OC (configuration not stated)	-5.8	0.5%	u	-1.3%	18.2	-8.9
O=C(CC1NCCN(Cc2ccccc2)C1=O)Nc1ccccc1 (configuration not stated)	-17.3	-1.0%	-7.3%	-2.8%	3.4	-2.6
O=C(c1ccc(C(F)(F)F)cc1)C1CCCN(C(=O)CCc2ccncc2)C1 (configuration not stated)	13.1	x	6.51µM*	8.2µM*	-4.7	26.3
COc1ccc(N(C(=O)C2CCCCC2)S(=O)(=O)c2cccc3cccnc23)cc1	-17.6	x	-24.2%	15.2%	-51.9*	0.4
O=C1[C@H]2[C@@H](c3ccc(C(F)(F)F)cc3)N[C@]3(CCCN(Cc4ccc(F)cc4)C3=O)[C@H]2C(=O)N1Cc1ccccc1	7.1	1.2%	u	u	-56.5*	2.1
CC(NC(=O)c1ccco1)c1nnc2n1CCN(Cc1ccc(N3CCCC3)cc1)CC2 (configuration not stated)	x	x	-17.9%	-4.2%[9.04 µM]	x	x
CCc1nc2ccc(C(=O)NCCc3ccccc3OC)cc2nc1CC	2.1	-1.2%	u	u	u	1.7
NN=C1c2ccccc2C(=O)C1C(=O)C(c1ccccc1)c1ccccc1 (configuration not stated)	-27.3	1.5%	-10.4%	2.6%	-2.4	-7.9
O=C(C=CC(=O)OC1CCCCC1)OC1CCCCC1	-12.8	x	u	-28.1%	-87.9*	-10.4

Assay outcomes: PubChem BioAssay, National Center for Advancing Translational Sciences (NCATS)
